Assay outcomes: PubChem BioAssay, several laboratories
Hits are enriched below; roughly 4.7% of the tested compounds scored in any of these assays.
rCAG RNA binder: molecules binding r(CAG) RNA repeats; r(CAG) RNA repeat, TO-PRO-1 dye displacement fluorescence; inhibition, % at 3 µM; actives 1.3% (n = 370,000); AID 651821;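 active = inhibition above the plate cutoff, the mean of all test compounds on that plate plus 3 SD, cut at about 35% in these data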;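 note: higher means more dye released from RNA so lower well fluorescence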
ADAM10 inh: inhibits human ADAM10; O14672; AID 720582; recombinant ADAM10, EDANS/DABCYL FRET peptide cleavage, 3 h; inhibition, % at 7 µM; actives 0.62% (n = 370,000);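 active = inhibition above a per-campaign cutoff equal to the mean of compounds falling between control-based bounds plus 3 SD, cut at about 20% in these data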
KLK7 zymogen act: proKLK7 (human) activation, primary screen; purified proKLK7, EDANS-DABCYL substrate fluorescence; 100% is mature enzyme control, 0% vehicle; activation, % at 7 µM; actives 0.9% (n = 370,000); AID 652039;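 active = activation above the mean of all tested compounds plus 3 SD, computed per campaign excluding outliers beyond control limits, cut at about 13% in these data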
ADAM17 inh: ADAM17 inhibition, QFRET primary screen; actives 0.83% (n = 370,000); inhibition, % at 6.95 µM; P78536; recombinant ADAM17, EDANS/DABCYL FRET peptide cleavage;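 active = inhibition above the mean of compounds lying between control limits plus 3 SD, set per campaign, cut at about 8.5% in these data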
Pemphigus Ab inh: blocks pemphigus antibody binding to human desmoglein-3. P32926. DSG3-coupled beads, scFv-anti-DSG3-GFP binding, flow cytometry; hits give low values. binding (percent of control), % at 10 µM. actives 0.48% (n = 310,000);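 active = binding more than 3 SD below its plate's average and above zero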;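 note: hits lower antibody fragment binding to DSG3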
MPTP inh: permeability transition pore inhibition. AID 602449. isolated mouse mitochondria, Ca2+ swelling absorbance, 30 min. inhibition, % at 10 µM. actives 1.4% (n = 360,000);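 active = inhibition of 50% or more, scaled per plate between neutral and stimulator controls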
rCAG bind conf: r(CAG) RNA repeat binding, confirmation. shares compounds with rCAG RNA binder. TO-PRO-1 dye displacement fluorescence. inhibition, % at 3 µM. actives 70% (n = 4,300). AID 652065;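 active = inhibition above a per-plate cutoff, the mean inhibition of sample wells plus 3 SD, cut at about 35% in these data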;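 note: loss of TO-PRO-1 fluorescence as compound displaces dye from 1x1 AA loop RNA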
dCAG dye counter: disrupts DNA CAG TO-PRO-1 complex, flagging rCAG hits | shares compounds with rCAG RNA binder | d(CAG) DNA oligo TO-PRO-1 dye displacement, fluorescence | inhibition, % at 3 µM | actives 94% (n = 4,300);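 active = inhibition above its plate's cutoff, the mean test-well inhibition plus 3 SD, cut at about 4.8% in these data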;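 note: hits displace the dye from DNA and so lower well fluorescence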
dCAG dye DR: DNA CAG dye complex inhibition, dose response counter-screen; shares compounds with rCAG RNA binder; DNA CAG/GTC duplex TO-PRO-1 dye displacement fluorescence; IC50, µM; actives 20% (n = 250); AID 686960; in the data active = IC50 below about 10 µM
Of the large screens only hits and unclear results are named; the others gave an inactive call (follow-up assays come after a bar, where shown).

COc1ccccc1N1CCN(C(c2cccs2)C(C)NC(=O)c2ccco2)CC1 (centres undefined)	none
O=C(CSc1nc(Nc2ccccc2)nc(N2CCOCC2)n1)Nc1ccccc1Cl	none
CC(/C=N/n1c(-c2ccc(Cl)cc2)n[nH]c1=S)=C\c1ccco1	rCAG RNA binder 39 | rCAG bind conf 39 | dCAG dye counter 12
Oc1ccc(/C=N/Nc2ccnc3cc(Cl)ccc23)c(O)c1O	rCAG RNA binder 38.1, Pemphigus Ab inh 92.7 | rCAG bind conf 59.5 | dCAG dye counter 28.5 | dCAG dye DR inactive
COc1ccc([C@@H]2CC=C(C(=O)O)[C@H](c3cccc(Cl)c3)N2S(=O)(=O)c2ccc(C)cc2)cc1OC	rCAG RNA binder 38.9 | rCAG bind conf inactive | dCAG dye counter 7.0
COc1ccc(NS(=O)(=O)c2c(F)cc(F)c(Cl)c2F)cc1S(=O)(=O)N1CCCCC1	rCAG RNA binder 40 | rCAG bind conf 36 | dCAG dye counter 11
Cc1ccc(CN2CCCCC(NC(=O)Nc3cccc(F)c3)C2=O)cc1 (centres undefined)	none (no result: Pemphigus Ab inh, MPTP inh)
COc1ccc(CNC(=O)c2sc3nc(C)c(Cl)c(C)c3c2N)cc1	none (no result: Pemphigus Ab inh, MPTP inh)
NC(=O)c1ncn([C@@H]2O[C@H](C(=O)Nc3ccc(Oc4ccccc4)nc3)[C@@H](O)[C@H]2O)n1	none (no result: Pemphigus Ab inh, MPTP inh)
Cc1ccnc2c(N3C(=O)C4C5c6ccccc6C(c6ccccc65)C4C3=O)cccc12 (centres undefined)	rCAG RNA binder 47 | rCAG bind conf inactive | dCAG dye counter 4.4
Cc1ccc([C@@H]2CC=C(C(=O)O)[C@H](c3ccc(Br)cc3)N2S(=O)(=O)c2ccc(C)cc2)cc1	rCAG RNA binder 82.3 | rCAG bind conf 83.8 | dCAG dye counter 49.8
Cc1nn(CCc2nn[nH]n2)c2nc(-c3ccccc3)cc(C(F)(F)F)c12	rCAG RNA binder 44 | rCAG bind conf inactive | dCAG dye counter inactive
O=C(N[C@@H](Cc1ccccc1)C(=O)N1CCC2CCN(S(=O)(=O)c3ccccc3)CC21)[C@@H]1CCCN1 (some centres undefined)	none (no result: Pemphigus Ab inh, MPTP inh)
O=C(O)c1cc(O)c2c(c1)[C@@H]([C@H]1c3cc(C(=O)O)cc(O)c3C(=O)c3c(O[C@@H]4O[C@H](CO)[C@@H](O)[C@H](O)[C@H]4O)cccc31)c1cccc(OC3O[C@H](CO)[C@@H](O)[C@H](O)[C@H]3O)c1C2=O (some centres undefined)	rCAG RNA binder 100, Pemphigus Ab inh -1.1 | rCAG bind conf 86 | dCAG dye counter 52
COc1ccc(CCN(C)c2ccc(S(=O)(=O)N3CCCC3)cc2[N+](=O)[O-])cc1OC	none
Cc1ccc(S(=O)(=O)Nc2ccc(Br)cc2/C=N/n2cnnc2)cc1	rCAG RNA binder 45 | rCAG bind conf 39 | dCAG dye counter 13
O=C(COc1ccccc1)Nc1ccccc1NS(=O)(=O)c1cccs1	none
CCCC12CN(C(=O)c3ccco3)CC(CCC)(CN(C(=O)c3ccco3)C1)C2=O	none
COc1ccc(CCC(=O)Nc2cccc(Cl)c2)cc1	none
Cc1ccc(O)c(-c2cc(C(=O)Nc3ccc(S(=O)(=O)Nc4nccc(C)n4)cc3)[nH]n2)c1	rCAG RNA binder 58.9 | rCAG bind conf 48.5 | dCAG dye counter 17.4
O=C(CSc1ncnc2ccccc12)NCCc1ccccc1	none
CCc1ccc(-c2cc(C(=O)Nc3ccc(S(=O)(=O)NC(C)=O)cc3)c3ccccc3n2)cc1	rCAG RNA binder 57.6, Pemphigus Ab inh 62.8 | rCAG bind conf 62.5 | dCAG dye counter 28.9
O=C(NCCN1CCOCC1)c1cc(-c2ccccc2Cl)nc2ccccc12	none
COC(=O)c1cc(-c2ccc(C)c(C)c2)c(=O)n2c1CCC2	none (no result: Pemphigus Ab inh, MPTP inh)
O=S(=O)(Nc1ccc(S(=O)(=O)N2CCCCC2)cc1)c1ccc(Br)s1	rCAG RNA binder 60 | rCAG bind conf 60 | dCAG dye counter 16
O=C(COC(=O)c1ccc(O)cc1)Nc1cc(S(=O)(=O)N2CCOCC2)ccc1N1CCOCC1	none (no result: Pemphigus Ab inh, MPTP inh)
COc1cc(OC)c(NC(=O)C(Sc2nc(C)cc(C)c2C#N)c2ccccc2)cc1Cl (centres undefined)	none (no result: Pemphigus Ab inh, MPTP inh)
